Rv3671c protease – Rv3671c serine protease inhibitors, primary screen, biochemical, fluorescence polarization, M. tuberculosis H37Rv | inhibition, % at 5.96 µM | 320,000 tested, 0.048% active | AID 2606, 2010; in the data active = inhibition above about 38%;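 note: extracellular domain of Rv3671c used as enzyme; 0% = enzyme with DMSO and 100% = no enzyme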
Mtb FBA inh – Mtb FBA enzyme inhibitors, primary screen, biochemical, fluorescence, strain H37Rv; purified M. tuberculosis FBA, fluorescence read-out; inhibition, % at 1 µM; 360,000 tested, 2.3% active; AID 588726, 2011; in the data active = inhibition above about 27%;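 note: 0% = vehicle and 100% = reference inhibitor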
Target sequence (P9WQA3 whole entry, looked up): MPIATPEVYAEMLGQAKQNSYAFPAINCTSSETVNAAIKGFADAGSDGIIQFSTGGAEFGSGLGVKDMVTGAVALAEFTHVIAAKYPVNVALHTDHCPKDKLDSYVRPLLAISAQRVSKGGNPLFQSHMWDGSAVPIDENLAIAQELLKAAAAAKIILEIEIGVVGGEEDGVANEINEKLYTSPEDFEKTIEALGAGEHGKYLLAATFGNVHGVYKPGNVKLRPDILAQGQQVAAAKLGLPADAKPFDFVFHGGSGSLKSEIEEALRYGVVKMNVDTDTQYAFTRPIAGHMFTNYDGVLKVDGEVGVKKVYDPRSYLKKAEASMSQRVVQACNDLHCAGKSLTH
FadD28 FP inh – inhibitors of FadD28 bisubstrate probe binding, primary screen, biochemical, fluorescence polarization, single point; 360,000 tested, 0.22% active; Mycobacterium tuberculosis FadD28 fatty-acid-AMP ligase; inhibition, % at 12.5 µM; in the data active = inhibition above about 8.5%, passing the limit was not always enough; inconclusive = no clear call, values can overlap the other calls
GDH-TPI counter – GDH-TPI coupling enzyme inhibitors, primary screen, artefact control for M. tuberculosis FBA inhibitor project, biochemical, absorbance, full deck | inhibition, % at 4.8 µM | 360,000 tested, 1.2% active | GDH-TPI coupled enzyme counterscreen, NADH absorbance; in the data active = inhibition above about 30%;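 note: 0% = DMSO wells and 100% = wells lacking the enzyme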
BioA inh – M. tuberculosis BioA enzyme inhibitors, primary screen, biochemical, plate reader, single point, HTS; 360,000 tested, 0.096% active; AID 602481, 2012; inhibition, % at 9.99 µM; purified M. tuberculosis BioA enzyme; in the data active = inhibition above about 40%; inconclusive = no clear call, values can overlap the other calls
* marks the source's active call; other numbers are inactive results; ? = inconclusive; · = not tested or not shown; + = active, no number. A selection: hits, their analogues and other compounds. The true share with any hit is near 3%.

SMILES | Rv3671c protease | Mtb FBA inh | FadD28 FP inh | GDH-TPI counter | BioA inh
CCOC(=O)c1ccc(Nc2nc(C(=O)OCC)nc3ccccc23)cc1 | -95.4 | 0.7 | -1.5 | 35.0* | -0.2
O=C(/C=C/c1cccs1)Nc1nccs1 | -3.0 | 1.3 | -0.4 | 26.5 | ·
CC(C)NC(=O)N(C)C[C@H]1Oc2ncc(C#CCc3ccccc3)cc2C(=O)N([C@H](C)CO)C[C@@H]1C | · | · | · | · | -3.4
CC1CCc2sc(-c3n[nH]c(=S)o3)cc2C1 (stereo unspecified) | 0.2 | + | -0.7 | 15.4 | ·
COc1ccc(-c2cc(=Nc3c(C)n(C)n(-c4ccccc4)c3=O)c3ccccc3o2)cc1 | -1.3 | + | -1.9 | 17.3 | 4.1
CN(C)CC(=O)Nc1ccc2c(c1)[C@H]1C[C@H](CC(=O)NCc3ccccc3)O[C@H](CO)[C@H]1O2 | · | · | · | · | -0.7
CCS(=O)(=O)Nc1ccc(C2=NN(C(=O)c3ccco3)C(c3cccs3)C2)cc1 (stereo unspecified) | -7.7 | 2.2 | -7.7 | 46.4* | 35.3
Cn1cnc(S(=O)(=O)N2CCCCN3[C@H](CO)[C@@H](c4ccc(C#CC5CCCC5)cc4)[C@H]3C2)c1 | · | · | · | · | -2.7
CN1C(=O)c2cc(NC(=O)NCc3ccccc3)ccc2OC[C@@H]2O[C@H](CC(=O)NCC3CCCCC3)CC[C@H]21 | · | · | · | · | 2.0
N#CCc1c(C#N)c(N)nc(Nc2ccccc2)c1C#N | 2.5 | -2.2 | -4.4 | 31.4* | -1.5
COc1cccc(C2/C(=C(\O)c3ccc4c(c3)OCCO4)C(=O)C(=O)N2Cc2cccnc2)c1 (stereo unspecified) | -6.5 | 4.9 | -0.8 | 31.9* | -5.6
C[C@@H]1CN([C@@H](C)CO)C(=O)c2cc(NC(=O)c3ccncc3)ccc2O[C@@H](C)CCCCO[C@H]1CN(C)CC1CCCCC1 | · | · | · | · | 0.1
Cc1noc(C)c1NC(=O)Nc1ccc2c(c1)CC(=O)N([C@@H](C)CO)C[C@H](C)[C@H](CN(C)Cc1ccc(Oc3ccccc3)cc1)O2 | · | · | · | · | 8.2
O=[N+]([O-])c1ccc(Nc2nc(N/N=C\c3ccc4c(c3)OCO4)nc(N3CCCCC3)n2)cc1 | -22.2 | -1.2 | -3.3 | 34.7* | -2.0
Cc1nc2cc(-c3ccccc3)sc2c(=O)n1N | -11.3 | 1.3 | 1.2 | 5.4 | ·
Cc1cccc(S(=O)(=O)Nc2nc3ccccc3nc2NCC2CCCO2)c1 (stereo unspecified) | 16.2 | 3.7 | -2.1 | 33.3* | 0.8
S=c1[nH]nc(-c2cc3c(s2)-c2ccccc2CC3)o1 | 0.7 | + | ? | 21.7 | ·
O=C(N/N=C/c1ccsc1)c1c[nH]c2ccccc12 | 0.6 | 2.0 | -5.1 | 9.0 | 3.0
O=C(CCc1ccccc1)NCC(=O)N/N=C/c1ccc(O)cc1O | 2.7 | 0.8 | -5.3 | 14.1 | ·
COc1cccc(C(=O)NN2CC(O)=C(c3nc4ccccc4s3)C2=N)c1 | 0.1 | 1.5 | 4.2 | 13.4 | ·
Cc1ccc(C(=O)N/C(=C\c2cn(C)c3ccccc23)C(=O)NCCCn2ccnc2)cc1 | -4.2 | -0.6 | -0.6 | 14.2 | ·
Cc1ccc(S(=O)(=O)Nc2cccc3c2O[C@@H](CN(C)S(=O)(=O)c2ccc(C)cc2)[C@H](C)CN([C@H](C)CO)C3=O)cc1 | · | · | · | · | 0.1
O=C(C1CCCCC1)N1CC[C@H]2[C@H](CO)Nc3ccc(Br)cc3[C@H]21 | · | · | · | · | 4.3
COc1cccc2cc(-c3nc4ccccc4[nH]3)c(=O)oc12 | -13.8 | 1.8 | -1.6 | 31.3* | -3.8
COc1ccc(NC(=O)N(C)C[C@@H]2OCc3ccccc3-c3ccccc3C(=O)N([C@@H](C)CO)C[C@H]2C)c(OC)c1 | · | · | · | · | -0.9
SMILES | Rv3671c protease | Mtb FBA inh | FadD28 FP inh | GDH-TPI counter | BioA inh
CSc1ccc(/C=N/NC(=O)c2cc(O)cc(O)c2)cc1 | -11.3 | 1.8 | -6.2 | 48.9* | 4.8
O=C(N/N=C/c1cc([N+](=O)[O-])ccc1O)c1c[nH]c2ccccc12 | 9.3 | -4.8 | 0.5 | 39.2* | ·
O=C(NCC1CCCO1)c1ccc2c(c1)N(Cc1ccc(Cl)cc1)CCS2 (stereo unspecified) | · | 132.4* | -0.1 | 12.4 | -0.9
COc1ccc(-c2nc3c(s2)CN(S(C)(=O)=O)CC3)cc1OC | · | 127.3* | · | 2.5 | 1.1
COc1cccc(C(=O)Nc2ccc3c(c2)OC[C@@H](C)N(C(=O)C2CCOCC2)C[C@@H](C)[C@H](OC)CN(C)C3=O)c1 | · | · | · | · | 1.6
Clc1cncc(Cl)c1N/N=C/c1ccncc1 | -0.6 | -1.2 | -3.6 | 36.3* | 15.7
CCOC(=O)c1cc2c(=O)n3ccccc3nc2n(C(C)C)c1=NC(=O)c1ccncc1 | 2.7 | 122.5* | -1.5 | 8.7 | 0.3
COc1ccc(CCNc2ncnc3cc(OC)c(OC)cc23)cc1OC | · | 0.4 | -0.8 | -2.5 | ·
C=CCOc1ccc(/C=C\c2nc(O)c([N+](=O)[O-])c(=O)[nH]2)cc1OC | · | -0.6 | 0.7 | 15.4 | -2.9
Cc1ccc2[nH]c3c(=O)n(Cc4ccco4)cnc3c2c1 | 2.3 | 4.4 | -4.1 | 7.5 | -0.7
Cc1cccc(C(=O)N=c2c(C#N)cc3c(=O)n4cccc(C)c4nc3n2Cc2ccco2)c1 | -11.2 | 168.1* | -3.3 | 7.8 | -2.4
CO[C@@H](CN(C)Cc1cc(F)ccc1F)[C@H](C)CN(C(=O)Nc1ccc(F)cc1)[C@@H](C)CO | · | · | · | · | 2.3
Cc1c(C=O)c2ccccn2c1C(=O)c1ccccc1 | -5.2 | -3.1 | -3.9 | 6.8 | -0.1
CC(C)NC(=O)N(C)C[C@H]1Oc2ccc(NC(=O)Cc3cn(C)c4ccccc34)cc2C(=O)N([C@@H](C)CO)C[C@H]1C | · | · | · | · | 0.8
CCOc1cc(/C=N/Nc2nn3cnnc3c3ccccc23)ccc1O | 3.9 | -0.8 | -0.2 | 32.1* | -1.6
O=S(=O)(Nc1nc2ccccc2nc1NCc1ccco1)c1ccc(Cl)cc1 | -5.5 | 1.8 | 2.5 | 10.0 | -2.3
CC(=O)NNC(=O)c1cc2c3ccccc3n(C)c2s1 | -11.7 | 8.4 | 0.7 | 20.2 | ·
CN1c2ccc(C#Cc3cccnc3)cc2[C@@H]2[C@@H](CCN2C(=O)C2CCCCC2)[C@H]1CO | · | · | · | · | 3.9
Cc1cc(=O)[nH]c(N/N=C/c2cc(C)n(-c3ccccc3)c2C)n1 | 13.2 | -1.1 | -2.5 | 42.6* | -1.1
CCCCc1cc(=O)oc2c(CN3CCCC3)c(O)c(Cl)cc12 | -0.7 | + | -3.3 | 25.9 | -0.6
C[C@H]1CN([C@@H](C)CO)C(=O)c2cccc(NS(=O)(=O)c3cn(C)cn3)c2O[C@H]1CN(C)S(=O)(=O)c1ccc(Cl)cc1 | · | · | · | · | 5.5
CCc1ccc(C2C(C#N)=C(N)SC(N)=C2C#N)cc1 | -22.8 | 7.1 | 0.0 | 30.8* | ·
CC(SCc1cc(=O)n2c([nH]c3ccccc32)c1C#N)C(=O)O (stereo unspecified) | 3.0 | 20.8 | 10.3* | -3.1 | -0.4
CCOCCCn1c(=NC(C)=O)c(C#N)cc2c(=O)n3ccccc3nc21 | 2.0 | + | -2.6 | 24.1 | -0.5
COc1cc(/C=C(/C(=O)c2cccs2)c2nc3ccccc3[nH]2)cc(OC)c1O | 2.9 | -11.6 | -6.7 | 43.4* | 0.8

From PubChem BioAssay
